Test results reported in PubChem BioAssay AID1159580 (chemical genetic matrix, 2015).
The campaign covered roughly 5,500 compounds. About 2,000 (36%) were called active. Not shown: some 18% with an inconclusive outcome. No stated cut-off is given here; in the data, active means normalized growth mostly below about 0.91 (no sharp cut-off); inconclusive means no clear call, values can overlap the other calls; inactive means mostly above about 0.92. Some of the results follow.

Experiment: chemical genetic growth profiling, strain panel (AID 1159580);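 further: tested at 20 µM; growth read once vehicle control cultures reached saturation at 30 °C; 1 = growth at the plate median or of vehicle wells; lower values mean less growth of the strain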
Settings: growth OD

Measured: normalized growth

CCC[C@@H]1C[C@@H](C(=O)N[C@H]([C@H]2O[C@H](SC)[C@H](O)[C@@H](O)[C@H]2O)[C@H](C)O)N(C)C1
inactive: S. cerevisiae deletion strains, locus YJR066W, strain TOR1, active compounds read low 0.967 | S. cerevisiae deletion strains, locus YJR075W, strain HOC1, active compounds read low 0.993 | S. cerevisiae deletion strains, locus YKL009W, strain mrt4, active compounds read low 0.974 | S. cerevisiae deletion strains, locus YKL068W, active compounds read low 0.991 | S. cerevisiae deletion strains, locus YKL085W, strain MDH1 (second series), active compounds read low 0.984 | S. cerevisiae deletion strains, locus YKL085W, strain MDH1, active compounds read low 0.984 | S. cerevisiae deletion strains, locus YKL160W, strain elf1, active compounds read low 0.964 | S. cerevisiae deletion strains, locus YKL190W, strain CNB1, active compounds read low 1.01 | S. cerevisiae deletion strains, locus YKR001C, strain vps1, active compounds read low 0.996 | S. cerevisiae deletion strains, locus YKR026C, strain gcn3, active compounds read low 0.979 | S. cerevisiae deletion strains, locus YKR091W, strain srl3, active compounds read low 0.987 | S. cerevisiae deletion strains, locus YLL001W, strain dnm1, active compounds read low 0.951 | S. cerevisiae deletion strains, locus YLL026W, active compounds read low 0.962 | S. cerevisiae deletion strains, locus YLL041C, strain sdh2, active compounds read low 0.982 | S. cerevisiae deletion strains, locus YLR027C, strain aat2, active compounds read low 0.97 | S. cerevisiae deletion strains, locus YLR039C, strain RIC1, active compounds read low 0.973 | S. cerevisiae deletion strains, locus YLR058C, strain SHM2, active compounds read low 0.977 | S. cerevisiae deletion strains, locus YLR102C, strain apc9, active compounds read low 0.992 | S. cerevisiae deletion strains, locus YLR113W, strain HOG1, active compounds read low 1.03 | S. cerevisiae deletion strains, locus YLR221C, strain rsa3, active compounds read low 1.03 | S. cerevisiae deletion strains, locus YLR258W, strain gsy2, active compounds read low 1 | S. cerevisiae deletion strains, locus YLR262C, strain YPT6 (second series), active compounds read low 0.965 | S. cerevisiae deletion strains, locus YLR262C, strain YPT6, active compounds read low 1.02 | S. cerevisiae deletion strains, locus YLR268W, strain sec22, active compounds read low 1.01 | S. cerevisiae deletion strains, locus YLR320W, strain mms22, active compounds read low 1.02 | S. cerevisiae deletion strains, locus YLR330W, strain CHS5, active compounds read low 0.986 | S. cerevisiae deletion strains, locus YLR342W, strain FKS1 (second series), active compounds read low 1 | S. cerevisiae deletion strains, locus YLR342W, strain FKS1, active compounds read low 0.966 | S. cerevisiae deletion strains, locus YLR357W, strain rsc2, active compounds read low 1 | S. cerevisiae deletion strains, locus YLR370C, strain arc18, active compounds read low 0.972 | S. cerevisiae deletion strains, locus YLR371W, strain rom2, active compounds read low 0.992 | S. cerevisiae deletion strains, locus YLR384C, strain iki3, active compounds read low 0.97 | S. cerevisiae deletion strains, locus YLR418C, strain cdc73, active compounds read low 0.975 | S. cerevisiae deletion strains, locus YML016C, strain PPZ1, active compounds read low 0.989 | S. cerevisiae deletion strains, locus YML032C, strain rad52, active compounds read low 1 | S. cerevisiae deletion strains, locus YML120C, strain ndi1, active compounds read low 0.95 | S. cerevisiae deletion strains, locus YML124C, strain tub3, active compounds read low 0.998 | S. cerevisiae deletion strains, locus YMR058W, strain fet3, active compounds read low 0.975 | S. cerevisiae deletion strains, locus YMR078C, strain ctf18, active compounds read low 0.986 | S. cerevisiae deletion strains, locus YMR125W, strain sto1, active compounds read low 0.992 | S. cerevisiae deletion strains, locus YMR129W, active compounds read low 0.991 | S. cerevisiae deletion strains, locus YMR205C, strain PFK2, active compounds read low 0.99 | S. cerevisiae deletion strains, locus YMR223W, strain ubp8, active compounds read low 0.962 | S. cerevisiae deletion strains, locus YMR231W, strain pep5, active compounds read low 0.996 | S. cerevisiae deletion strains, locus YMR263W, strain SAP30, active compounds read low 0.996 | S. cerevisiae deletion strains, locus YMR307W, strain GAS1, active compounds read low 1 | S. cerevisiae deletion strains, locus YNL067W, strain RPL9B, active compounds read low 1.01 | S. cerevisiae deletion strains, locus YNL071W, strain lat1, active compounds read low 0.986 | S. cerevisiae deletion strains, locus YNL183C, strain NPR1, active compounds read low 0.968 | S. cerevisiae deletion strains, locus YNL209W, strain ssb2, active compounds read low 0.993 | S. cerevisiae deletion strains, locus YNL233W, strain BNI4, active compounds read low 0.984 | S. cerevisiae deletion strains, locus YNL248C, strain rpa49, active compounds read low 1.02 | S. cerevisiae deletion strains, locus YNL250W, strain rad50, active compounds read low 0.979 | S. cerevisiae deletion strains, locus YNL271C, strain bni1, active compounds read low 0.985 | S. cerevisiae deletion strains, locus YNL298W, strain CLA4, active compounds read low 0.989 | S. cerevisiae deletion strains, locus YNL307C, strain MCK1, active compounds read low 0.993 | S. cerevisiae deletion strains, locus YNL322C, strain KRE1 (second series), active compounds read low 0.987 | S. cerevisiae deletion strains, locus YNL322C, strain KRE1, active compounds read low 0.993 | S. cerevisiae deletion strains, locus YNR049C, strain mso1, active compounds read low 0.977 | S. cerevisiae deletion strains, locus YNR052C, strain pop2, active compounds read low 0.987 | S. cerevisiae deletion strains, locus YOL012C, strain htz1 0.745 | S. cerevisiae deletion strains, locus YOL147C, strain pex11, active compounds read low 0.985 | S. cerevisiae deletion strains, locus YOR001W, strain rrp6, active compounds read low 0.947 | S. cerevisiae deletion strains, locus YOR061W, strain CKA2, active compounds read low 0.998 | S. cerevisiae deletion strains, locus YOR069W, strain VPS5, active compounds read low 0.99 | S. cerevisiae deletion strains, locus YOR070C, strain gyp1, active compounds read low 0.993 | S. cerevisiae deletion strains, locus YOR080W, strain dia2, active compounds read low 0.971 | S. cerevisiae deletion strains, locus YOR083W, strain WHI5, active compounds read low 0.966 | S. cerevisiae deletion strains, locus YOR106W, strain vam3, active compounds read low 0.951 | S. cerevisiae deletion strains, locus YOR136W, strain idh2, active compounds read low 0.984 | S. cerevisiae deletion strains, locus YOR144C, strain elg1, active compounds read low 0.985 | S. cerevisiae deletion strains, locus YOR184W, strain ser1, active compounds read low 0.978 | S. cerevisiae deletion strains, locus YOR231W, strain MKK1, active compounds read low 1.04 | S. cerevisiae deletion strains, locus YOR265W, strain rbl2, active compounds read low 0.983 | S. cerevisiae deletion strains, locus YOR270C, strain vph1, active compounds read low 0.948 | S. cerevisiae deletion strains, locus YOR290C, strain snf2, active compounds read low 1 | S. cerevisiae deletion strains, locus YOR316C, strain cot1, active compounds read low 0.992 | S. cerevisiae deletion strains, locus YPL051W, strain arl3, active compounds read low 1 | S. cerevisiae deletion strains, locus YPL078C, strain atp4, active compounds read low 0.928 | S. cerevisiae deletion strains, locus YPL106C, strain sse1, active compounds read low 0.94 | S. cerevisiae deletion strains, locus YPL240C, strain hsp82, active compounds read low 0.981 | S. cerevisiae deletion strains, locus YPL241C, strain CIN2, active compounds read low 0.998 | S. cerevisiae deletion strains, locus YPL256C, strain CLN2, active compounds read low 1.03 | S. cerevisiae deletion strains, locus YPR119W, strain clb2, active compounds read low 0.997 | S. cerevisiae deletion strains, locus YPR141C, strain kar3, active compounds read low 0.985 | S. cerevisiae deletion strains, locus YPR163C, strain tif3, active compounds read low 0.987 | S. cerevisiae deletion strains, locus YPR167C, strain met16, active compounds read low 0.993 | S. cerevisiae deletion strains, strain wtn01, active compounds read low 0.98 | S. cerevisiae strains, strain wild type, active compounds read low 1.01
